Measured values as given in PubChem BioAssay AID504333 (National Center for Advancing Translational Sciences (NCATS), 2011).
Screen size: about 360,000 compounds; about 16,000 (4.4%) were called active. About 9% were inconclusive and are not listed. Calls follow the shape of the dose curve; as a rule, active = well fitted inhibition curve with a large enough effect; inconclusive = small, poorly fitted or top-dose-only effect; inactive = no such curve, though single readings can be large or run the other way. Many of the other results were omitted from the sample, so actives are more common in it than they were.

Target: Bromodomain adjacent to zinc finger domain protein 2B (Homo sapiens) (UniProt Q9UIF8)
Sequence (Q9UIF8 whole entry, looked up, the tested form may be a part): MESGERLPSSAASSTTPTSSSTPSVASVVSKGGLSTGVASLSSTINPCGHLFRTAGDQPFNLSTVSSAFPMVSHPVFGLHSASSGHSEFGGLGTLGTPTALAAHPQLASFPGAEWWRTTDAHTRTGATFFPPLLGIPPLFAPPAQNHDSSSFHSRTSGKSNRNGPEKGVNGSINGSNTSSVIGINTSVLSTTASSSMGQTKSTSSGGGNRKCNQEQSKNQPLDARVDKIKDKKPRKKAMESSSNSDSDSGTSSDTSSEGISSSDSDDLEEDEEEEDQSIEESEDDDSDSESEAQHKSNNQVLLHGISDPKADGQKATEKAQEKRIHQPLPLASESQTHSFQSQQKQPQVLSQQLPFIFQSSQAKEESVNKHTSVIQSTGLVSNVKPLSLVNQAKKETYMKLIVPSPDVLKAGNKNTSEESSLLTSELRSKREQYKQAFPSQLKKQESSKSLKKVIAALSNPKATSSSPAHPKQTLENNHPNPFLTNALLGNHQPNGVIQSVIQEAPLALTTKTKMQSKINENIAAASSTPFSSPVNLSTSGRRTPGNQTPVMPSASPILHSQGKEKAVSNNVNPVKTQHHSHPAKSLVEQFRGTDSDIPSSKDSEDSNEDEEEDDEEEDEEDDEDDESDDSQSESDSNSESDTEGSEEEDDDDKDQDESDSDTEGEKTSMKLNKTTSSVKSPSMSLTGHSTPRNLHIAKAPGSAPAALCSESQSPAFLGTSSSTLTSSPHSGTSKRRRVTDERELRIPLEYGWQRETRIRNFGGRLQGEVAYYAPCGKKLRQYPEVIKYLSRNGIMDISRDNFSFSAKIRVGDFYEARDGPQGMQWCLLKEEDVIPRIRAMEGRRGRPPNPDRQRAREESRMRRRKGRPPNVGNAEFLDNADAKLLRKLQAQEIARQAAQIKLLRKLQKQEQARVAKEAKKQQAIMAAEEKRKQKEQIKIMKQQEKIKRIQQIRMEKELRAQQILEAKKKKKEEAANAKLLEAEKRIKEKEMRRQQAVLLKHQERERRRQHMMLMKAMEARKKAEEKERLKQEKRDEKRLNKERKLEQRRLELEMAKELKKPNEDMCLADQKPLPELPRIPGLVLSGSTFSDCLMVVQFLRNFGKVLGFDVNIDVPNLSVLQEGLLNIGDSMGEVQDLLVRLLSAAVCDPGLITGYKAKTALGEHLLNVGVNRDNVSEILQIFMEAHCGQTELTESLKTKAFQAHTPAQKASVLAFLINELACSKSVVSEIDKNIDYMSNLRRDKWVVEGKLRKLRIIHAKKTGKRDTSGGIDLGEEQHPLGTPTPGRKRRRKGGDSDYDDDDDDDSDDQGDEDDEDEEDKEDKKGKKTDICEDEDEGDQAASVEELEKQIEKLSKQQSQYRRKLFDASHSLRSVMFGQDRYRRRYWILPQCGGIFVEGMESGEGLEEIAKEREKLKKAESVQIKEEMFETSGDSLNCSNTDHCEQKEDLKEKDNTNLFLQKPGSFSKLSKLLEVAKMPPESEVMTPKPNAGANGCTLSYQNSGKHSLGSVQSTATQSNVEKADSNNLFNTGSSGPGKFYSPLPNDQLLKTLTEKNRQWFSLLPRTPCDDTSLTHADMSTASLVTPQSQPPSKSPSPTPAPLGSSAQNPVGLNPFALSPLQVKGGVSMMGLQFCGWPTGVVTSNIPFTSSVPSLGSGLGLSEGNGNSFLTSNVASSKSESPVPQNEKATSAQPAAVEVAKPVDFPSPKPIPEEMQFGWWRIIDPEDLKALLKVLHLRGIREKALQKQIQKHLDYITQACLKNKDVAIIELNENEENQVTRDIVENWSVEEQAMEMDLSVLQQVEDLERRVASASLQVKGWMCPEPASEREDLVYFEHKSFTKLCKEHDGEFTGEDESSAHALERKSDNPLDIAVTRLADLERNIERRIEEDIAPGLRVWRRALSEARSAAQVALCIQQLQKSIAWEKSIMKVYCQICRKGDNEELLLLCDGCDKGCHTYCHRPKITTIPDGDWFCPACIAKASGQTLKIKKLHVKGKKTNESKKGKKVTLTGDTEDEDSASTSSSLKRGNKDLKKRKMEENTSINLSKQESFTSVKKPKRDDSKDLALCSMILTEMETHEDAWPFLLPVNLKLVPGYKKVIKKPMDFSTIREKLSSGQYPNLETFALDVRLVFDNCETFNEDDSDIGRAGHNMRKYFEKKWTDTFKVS
Experiment: qHTS Assay for Inhibitors of BAZ2B; also: nearly all actives have a fitted effect of over 60% in size
Details: AlphaScreen BAZ2B-H3K14Ac peptide displacement; series mostly up to 114 µM; activity change, negative = inhibition: at the top concentration
How it was run: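 In this displacement format the biotinylated H3(5-23) peptide acetylated at Lys14 serves as ligand at 50 nM, with BAZ2B at 50 nM in PBS pH 7.4 containing 0.01% Tween-20. Donor and acceptor beads are 10 ug/mL final.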
% is scaled to controls: 0 for no effect and ±100 for the full control effect; potency is read from the fitted curve at half-maximal effect.

Potency, inactive:
Cc1ccc(Nc2nc(Cl)c(C=O)s2)cc1

Potency, active:
CCOC(=O)c1sc(=S)n(-c2cccc(OC)c2)c1N 50.1 µM
Cc1ccccc1Nc1nc(-c2cccnc2)cs1 39.8 µM
COc1cccc2sc(NNC(=O)c3nc4ccccc4s3)nc12 35.5 µM
CN(C)CCOCCOc1ccc(Cl)c2ccccc12 50.1 µM
Cc1cc(=O)n2[nH]c(-c3sccc3-n3c(C)ccc3C)cc2n1 50.1 µM
Cc1oc2cc([N+](=O)[O-])c(O)c([N+](=O)[O-])c2c1C(=O)c1ccc(Br)cc1 35.5 µM
Clc1c(OCCCn2ccnc2)ccc2ccccc12 39.8 µM
Cc1ccc(NC(=S)Nc2ncccc2C)c(C)c1 44.7 µM
O=C1c2ccccc2C2=Nc3ccccc3SC(c3ccccc3F)C12 (centres undefined) 8.91 µM
O=C(NNS(=O)(=O)c1ccc(F)cc1)c1cnccn1 79.4 µM

Activity change, negative = inhibition, inactive:
CCN(CCCNC(=O)c1cc2cc3cc(OC)ccc3nc2s1)c1ccccc1 -27.3%
Cc1ccc(CCNC(=O)C2CCN(c3nnc(-n4cccc4CNc4ccc(C)cc4)s3)CC2)cc1 -8.92%
Nc1scc[n+]1Cc1cccc2cccnc12 -24.8%
CCOC(=O)C1CCCN(C(=O)Cn2ncc3c(C)n(Cc4ccc(F)cc4)c(C)c3c2=O)C1 (centres undefined) 9.72%
COc1ccc(/C=C(/CC(=O)Nc2ccc(C)cc2)c2nc3ccccc3s2)cc1 -6.12%
Cc1ccc(-n2c(=O)c3cccnc3n2CC(=O)Nc2ccccc2C(F)(F)F)cc1C 12.9%
CC1CCCCN1S(=O)(=O)c1ccc(F)c(C(=O)Nc2ccccc2C(F)(F)F)c1 (centres undefined) 5.64%
COCCCNC(=O)Cn1cc(/C=C(\C#N)C(=O)N2CCN(c3ccccc3)CC2)c2ccccc21 -9.82%
Cc1ccc(Cl)cc1NC(=O)/C(C#N)=C\c1cn(Cc2ccc(F)cc2)c2ccccc12 -0.433%
O=C(NCc1ccc2c(c1)CCN2C(=O)c1ccccc1)Nc1cc(F)ccc1F -2.67%
CCOc1ccc(N(CC)S(=O)(=O)N2CCCC(C(=O)NCc3ccc(Cl)cc3)C2)cc1 (centres undefined) -7.7%
Cc1ccc(F)cc1NC(=O)CCSc1nc(-c2ccco2)cc(C(F)(F)F)n1 -4.98%
Cc1ccc(-c2c[n+](CC(=O)Nc3ccccc3)c3n2CCC3)cc1 -4.1%
Cn1cc(Cl)c(C(=O)NNC(=S)Nc2cccc(Cl)c2)n1 2.35%
O=C(COc1ccccc1)NCc1ccc2c(c1)CCN2C(=O)c1ccc(F)cc1 -11.4%
COc1ccc(-c2nnc(SCC(=O)NC3CCCCC3)o2)cc1OC 11.7%
Cc1ccc(CN2COc3cc(C)c4c(oc(=O)c5ccccc54)c3C2)cc1 -9.36%
Cc1ccccc1C(=O)N1CCN(c2ccc(NC(=O)c3cccs3)cc2)CC1 -32.9%
Cn1nnc2c(N3CCN(c4ccccc4)CC3)ncnc21 -20.7%
COc1ccc(-n2nnc(-c3nsc(NC(=O)c4ccc(C)c(C)c4)n3)c2C)cc1Cl -1.44%
O=c1c2ccccc2ncn1/N=C/c1ccccc1 0.598%
CCCC(c1nnnn1C(C)(C)C)N1CCN(Cc2ccccc2)CC1 (centres undefined) -9.96%
COc1cc2[nH]c(=O)n(Cc3ccc(C(=O)NCc4ccc(C)cc4)cc3)c(=O)c2cc1OC 1.5%
COc1ccc(C(=O)/C=C/c2ccc(-c3ccccc3)cc2)cc1CSCC(=O)O -9.18%
CCOC(=O)c1c(NC(=S)NC)sc2c1CCCC2 -3.22%
COc1cc(C(=O)NC(=S)NCc2ccco2)cc(OC)c1OC -25%
O=C(O)c1cccc(NC(=S)N/N=C/c2c[nH]c3ccccc23)c1 -21.7%
Nc1nc(NCCCN2CCOCC2)nc(Nc2ccccc2)c1[N+](=O)[O-] -5.03%
COc1cc(C(=O)NCCc2csc3nc(-c4ccccc4C)nn23)cc(OC)c1OC 5.94%
CCCS(=O)(=O)Nc1cccc(-c2cn3ccsc3n2)c1 3.8%
Cc1ccc2nc(-c3ccc(Br)cc3)cn2c1 -16%
CCn1c(SCc2cccc(C(=O)O)c2)nnc1-c1ccc(Cl)cc1 -9.13%
CCC(CC)C(=O)N1CCc2cc(OC)c(OC)cc2C1COc1ccc(F)cc1 (centres undefined) -21.4%
COc1cc(NS(=O)(=O)c2ccc3ccccc3c2)c2ncccc2c1 19.5%
COc1ccc(Cl)cc1NC(=O)CSc1nc(=O)[nH]c2c1CCCC2 -6.06%
Cc1nn2c(=O)cc(COC(=O)CNC(=O)c3ccc(F)cc3)nc2s1 -23.7%
O=S(=O)(c1ccc(C2CCCCC2)cc1)N1CCN(c2ccc(Cl)c(Cl)c2)CC1 -6.77%
COc1ccc(CC(=O)Nc2nc3n(n2)C(c2ccccc2)CC(=O)N3)cc1OC (centres undefined) -28.7%
